Reference: PubChem BioAssay (NCI)
Compounds without any hit were thinned out: in the full panel of roughly 79,000, 15% have a hit. Unmarked numbers belong to inactive results. The source made the active and inactive calls. No stated cut-off is given here; in the data, active means growth inhibition above about 70%; inactive means the rest.

Assay: NCI Yeast Anticancer Drug Screen. Data for the mlh1 strain (AID 171);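 further: 0% = growth of vehicle-treated control cultures of the same strain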
Conditions: S. cerevisiae mlh1 strain growth inhibition, stronger effect = higher value
Procedure: Growth inhibition of yeast strains with defined genetic alterations is measured as a screen for potential anti-cancer activity. Selected strains with alterations in DNA damage repair or cell cycle control were exposed to compounds and growth inhibition was measured relative to vehicle treated controls. The strain used in this assay is mlh1

Compound	growth inhibition (at 1.2 µM)	growth inhibition (at 3.7 µM)	growth inhibition (at 11.0 µM)	growth inhibition (at 33.0 µM)	growth inhibition (at 100.0 µM)
COc1cccc(C(NC2=NCCC=N2)c2cc3c(cc2O)OCO3)c1O (stereo not given)	-4%	-3%	2%	3%	4%
O=C1Oc2ccccc2C(=O)/C1=C/N1C(=O)N/C(=C\c2ccccc2Br)C1=O	0%	5%	12%	43%	97% (active)
CCCCCCCCCCCCCCN	-3%	8%	2%	16%	98% (active)
CS(=O)(=O)O.[Ag]	89% (active)	100% (active)	99% (active)	99% (active)	98% (active)
O=P(C(=S)Nc1c(Cl)cccc1Cl)(c1ccccc1)c1ccccc1	10%	10%	0%	6%	95% (active)
CCN1CCC(O)(c2ccc(Oc3ccc(C)cc3)cc2)C(C(=O)c2ccc(Oc3ccc(C)cc3)cc2)C1 (stereo not given)	-7%	-2%	98% (active)	97% (active)	95% (active)
CCOc1ccc2nc3ccccc3c(N)c2c1	7%	8%	47%	90% (active)	98% (active)
OC1(c2ccccc2)C2CC=CC2C1(c1ccccc1)c1ccccc1 (stereo not given)	-3%	1%	7%	13%	45%
